697 NFkB inh: lowers PMA/ionomycin-induced NF-kB signal in 697 B cells. 697 B-cell NF-kB luciferase reporter, 16 h. AID 435022. inhibition, % at 4 µM. 330,000 tested, 0.33% active; in the data active = inhibition above about 35%
KLF5 inhibitor: kruppel-like factor 5 inhibition; DLD-1 KLF5 promoter-luciferase reporter, luminescence; 290,000 tested, 0.23% active; inhibition, % at 5 µM; AID 1700;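 active = inhibition above a per-plate limit of that plate's mean compound inhibition plus 3 SD, cut at about 60% in these data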;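 also: 0% = DMSO wells and 100% = LY294002 at 200 µM; higher means less KLF5 promoter-driven luciferase light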
Jurkat NFkB inh: inhibitors of the PMA/ionomycin-induced NF-kB reporter in Jurkat cells; PMA/ionomycin-induced NF-kB luciferase reporter, luminescence; inhibition, % at 4 µM; 330,000 tested, 0.53% active; AID 435003; in the data active = inhibition above about 50%
ANO1 block: mouse TMEM16A channel inhibition, primary screen | AID 588511 | 310,000 tested, 1.2% active | normalized B-score (activity score, 25-100; higher = stronger inhibition) at 10 µM | Q8BHY3 | HEK293 TMEM16A/YFP iodide influx fluorescence, ionomycin;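 active = ratio plate-corrected score three or more library SD toward inhibition, starting fluorescence score within five deviations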;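 also: score derived from kinetic fluorescence span divided by baseline fluorescence per well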
Target sequence (Q8BHY3 whole entry, looked up): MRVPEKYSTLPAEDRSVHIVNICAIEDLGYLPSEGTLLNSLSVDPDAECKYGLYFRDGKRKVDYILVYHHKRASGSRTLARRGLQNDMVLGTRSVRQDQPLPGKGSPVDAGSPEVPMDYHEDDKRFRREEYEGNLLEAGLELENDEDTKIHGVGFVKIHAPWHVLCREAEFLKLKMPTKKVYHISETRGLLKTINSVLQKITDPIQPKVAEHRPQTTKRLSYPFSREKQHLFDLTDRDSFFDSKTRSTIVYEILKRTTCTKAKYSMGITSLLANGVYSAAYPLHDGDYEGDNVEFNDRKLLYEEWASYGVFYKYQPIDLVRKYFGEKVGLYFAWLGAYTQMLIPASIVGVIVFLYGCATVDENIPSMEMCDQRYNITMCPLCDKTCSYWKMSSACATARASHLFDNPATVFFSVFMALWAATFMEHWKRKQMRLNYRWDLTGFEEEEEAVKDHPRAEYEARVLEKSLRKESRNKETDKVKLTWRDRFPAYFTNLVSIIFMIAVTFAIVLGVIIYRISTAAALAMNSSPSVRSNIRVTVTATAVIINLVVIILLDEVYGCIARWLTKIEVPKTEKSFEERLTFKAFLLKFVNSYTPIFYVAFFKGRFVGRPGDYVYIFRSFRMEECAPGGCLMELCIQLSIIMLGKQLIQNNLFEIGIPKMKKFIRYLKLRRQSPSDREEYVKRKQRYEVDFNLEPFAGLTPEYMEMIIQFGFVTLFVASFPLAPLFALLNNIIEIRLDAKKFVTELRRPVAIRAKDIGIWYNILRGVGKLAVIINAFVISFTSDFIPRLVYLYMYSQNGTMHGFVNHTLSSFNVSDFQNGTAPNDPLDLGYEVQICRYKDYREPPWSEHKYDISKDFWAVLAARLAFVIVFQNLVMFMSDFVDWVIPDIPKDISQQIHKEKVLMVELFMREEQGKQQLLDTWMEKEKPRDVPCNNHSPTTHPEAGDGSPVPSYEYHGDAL
aSyn 5UTR inh: 5' untranslated region of α-synuclein, MLPCN primary screen. inhibition, % (tested at 7.5 µM). alpha-synuclein 5'UTR reporter, inhibitor activity. 300,000 tested, 0.82% active; in the data active = inhibition above about 60%; inconclusive = no clear call, values can overlap the other calls;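 also: H4 neuroglioblastoma cells stably carrying SNCA 5'UTR luciferase fusion; 0% = DMSO wells and 100% = positive control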
ANO1 activ: activates or potentiates the mouse TMEM16A chloride channel; 340,000 tested, 0.3% active; HEK293 TMEM16A/YFP-H148Q/I152L, iodide quench fluorescence; active compounds read low; B-score at 10 µM;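 active = fluorescence-ratio B-score plate-corrected deviation score at least 3 library SD below zero, with starting fluorescence score within 5 deviations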;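 also: channel opened by trigger with iodide after compound preincubation; score built on the fluorescence ratio of max minus min over baseline; more negative score means more quench and so TMEM16A activation or potentiation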
* hit, by the source's call; i = inactive; u = inconclusive; x = not tested or not shown. Rows were chosen to be rich in hits. Some 2.5% of all compounds tested hit in one or more screens of this group.

SMILES | 697 NFkB inh | KLF5 inhibitor | Jurkat NFkB inh | ANO1 block | aSyn 5UTR inh | ANO1 activ
Cc1ccc(-c2nc(N)c3c(-c4ccc(C)cc4)nn(C(C)(C)C)c3n2)cc1 | -6.1 | 13.6 | 11.0 | 100* | -29.6 | i
CCOC(=O)c1nn(-c2ccccc2C)c(=O)cc1OCC(=O)N1CCN(c2ccccc2)CC1 | -16.8 | x | 3.0 | i | 9.7 | i
Cc1cccc(NC(=O)c2cccc(NS(=O)(=O)c3ccc(Cl)cc3)c2)c1 | 3.8 | -35.8 | -0.9 | 100* | x | i
CCN1CCN(Cc2ccc(NC(=O)c3cc(NC(=O)c4cc(-c5ccc(OC)cc5)n[nH]4)cc(OC)c3)cc2C(F)(F)F)CC1 | -0.8 | x | -42.3 | i | 106.2* | i
COc1ccc(N=CC2=C(O)c3ccccc3C2=O)c(OC)c1 | -149.8 | -41.1 | -117.4 | i | 62.5* | i
Cc1[nH]n(C(N)=S)c(=O)c1N=Nc1cccc([N+](=O)[O-])c1C | -120.1 | -151.4 | -29.8 | 25* | -163.8 | i
O=S(=O)(c1ccccc1F)N1CCN(CCOc2ccccc2)CC1 | -29.6 | x | -4.1 | x | x | i
COc1ccc(C2C(C(C)=O)=C(O)C(=O)N2c2ccccn2)cc1 (stereo unspecified) | -7.7 | -38.9 | -13.2 | i | -1.7 | i
CCOC(=O)Cc1csc(NC(=O)COc2ccc(N(C)S(=O)(=O)c3cccs3)cc2)n1 | -3.1 | -7.6 | 3.4 | 100* | -11.7 | i
COC(=O)c1ccc2nc(C)cc(Nc3ccc(N(C)C)cc3)c2c1 | -25.4 | 17.0 | 5.2 | i | -3.6 | i
Cc1ccc(Cn2c(O)c(N=NC(=S)Nc3ccccc3F)c3cc(S(=O)(=O)N4CCOCC4)ccc32)cc1 | x | 23.8 | x | x | 66.2* | i
Cc1nc(C)c(-c2ccc(SCC(=O)Nc3ccccc3)nn2)s1 | 13.0 | -38.5 | 12.1 | i | 14.3 | i
COc1nccnc1NS(=O)(=O)c1ccc(N)cc1 | -3.0 | -12.8 | 6.0 | x | 4.1 | i
O=C(CCc1ccccc1)NC(c1cccs1)c1cc(Cl)c2cccnc2c1O (stereo unspecified) | x | -14.2 | x | x | 88.2* | i
O=C1/C(=C/c2ccc(Br)cc2)Oc2cc(O)ccc21 | -33.2 | -78.7 | -11.0 | 100* | -35.9 | i
O=C(Nc1cc(S(=O)(=O)Nc2ccc(Cl)cc2)ccc1O)c1ccc(S(=O)(=O)N2CCCCCC2)cc1 | -4.7 | -10.6 | 1.5 | i | -20.0 | i
Cc1ccc(S(=O)(=O)N2CCOCC2)cc1C(=O)NCC1CCCCC1 | 5.1 | x | -20.0 | x | x | i
COc1ccc(Cc2nc3ccc(C(=O)NC(C)c4cn(C)nc4C)cc3o2)cc1 (stereo unspecified) | -14.1 | -24.9 | 0.8 | i | 13.7 | i
CCOC(=O)N1CCN(Cc2nc3cc(NC(=O)c4cccs4)ccc3n2CC)CC1 | -19.0 | -4.7 | 21.1 | i | -42.3 | i
Cc1cc(C)nc(SCc2ccc(C(=O)N/N=C/c3cccc(O)c3O)cc2)n1 | -123.0 | -33.2 | 42.5 | i | 70.1* | i
CCOc1ccc(-n2cc(C(=O)c3cc(Cl)ccc3O)cc(C#N)c2=O)cc1 | 25.4 | -10.3 | 18.7 | 25* | 24.6 | i
Cc1nc2ncccn2c1-c1csc(Nc2ccc(S(N)(=O)=O)cc2)n1 | 14.4 | -54.6 | 1.4 | i | 5.9 | i
CCOC(=O)C(C)On1c(-c2ccc(Cl)cc2)nc2ccc([N+](=O)[O-])cc21 (stereo unspecified) | -184.5 | -126.1 | -129.2 | 100* | -175.8 | i
CCOc1ccccc1-c1nnc(SCC(=O)NC2(C#N)CCCC2)o1 | 11.8 | x | -1.6 | x | x | i
COc1ccc(C2=Nn3c(nnc3-c3ccco3)SC2)cc1OC | 9.8 | -39.3 | -1.9 | i | 79.0* | i
SMILES | 697 NFkB inh | KLF5 inhibitor | Jurkat NFkB inh | ANO1 block | aSyn 5UTR inh | ANO1 activ
Cn1c(C(=O)Nc2ccc3c(c2)OCO3)cc2c(=O)n(C)c3ccccc3c21 | 4.8 | -4.3 | -12.1 | i | -2.4 | -6.79*
Cc1ccnc(NC(=O)C2CCN(S(=O)(=O)c3ccc4c(c3)CC(C)N4C(=O)C3CCC3)CC2)c1 (stereo unspecified) | -0.8 | -13.4 | -3.5 | 25* | 10.5 | i
COc1ccc(NC(=O)CSCC(=O)N(C)Cc2cccc(OC)c2OC)cc1 | 19.3 | x | 15.9 | i | 0.5 | i
O=C(CSCC(=O)N1CCCCC1)Nc1nc(-c2cccs2)cs1 | -4.5 | -30.8 | -11.6 | 25* | -50.0 | i
COc1cccc(NS(=O)(=O)c2ccc3c(c2)CCN3C(C)=O)c1 | -29.9 | -0.6 | 18.9 | i | -19.4 | i
COC(=O)c1ccc(CSc2nc(-c3ccco3)cc(C(F)(F)F)n2)o1 | 16.9 | 18.6 | -4.5 | i | 11.1 | -5.05*
COc1ccc(-c2nc3ccc([N+](=O)[O-])cc3[nH]2)cc1 | x | -164.8 | x | i | -63.4 | i
COc1cc(Cl)c(C)cc1NC(=O)CSc1cc(Cl)ccc1Cl | -48.6 | 4.3 | -22.5 | 100* | 2.0 | i
CCC(=O)NC(c1ccco1)c1cc(Cl)c2cccnc2c1O (stereo unspecified) | 1.0 | 12.7 | -2.3 | i | 99.8* | i
CC(C)(C)NC(=O)NC(=O)CN1CCN(c2ncc(C(F)(F)F)cc2Cl)CC1 | -5.2 | -21.1 | 4.0 | 25* | 9.6 | i
COCCn1c(C)cc(C(=O)CSc2ccc3ccccc3n2)c1C | -31.0 | -16.8 | -34.6 | 25* | -140.9 | i
O=c1c2ccccc2cnn1CCOc1ccccc1 | -162.9 | 53.5 | -28.3 | i | 72.1* | i
CCOCc1c(C(=O)Nc2ccc(OC)nc2)oc2ccccc12 | 2.0 | 6.1 | 2.8 | i | -14.7 | i
COC(=O)c1c(NC(=O)COc2ccc(Cl)cc2)sc2c1CC(C)(C)NC2(C)C | -1.0 | -9.9 | 27.8 | i | 82.9* | i
O=C(COC(=O)/C=C/c1ccccc1)NC1CCCCCC1 | 12.3 | x | -9.1 | x | x | i
CCOC(=O)c1c(NC(=O)CSc2nnnn2-c2ccc(OC)cc2)sc(C)c1C | 23.5 | 5.5 | 21.3 | 25* | -34.9 | i
CCCOc1cccc(-c2cc(C(=O)N/N=C/c3cccnc3)c3ccccc3n2)c1 | -18.6 | -37.0 | -14.0 | 25* | x | i
CC1CCN(c2ccc(-c3ccc(NC(=O)C(F)(F)F)cc3)nn2)CC1 | -157.8 | 39.8 | -98.5 | i | 71.0* | i
CCCCOC(=O)Nc1ccccc1C(=O)OC | -4.3 | 3.1 | 3.5 | i | 13.3 | -12.5*
Cc1nn(C(=O)c2cccnc2)c(C)c1Sc1ccc(Br)cc1 | 11.4 | 7.0 | 5.1 | 25* | -17.1 | i
CN(CC(=O)Nc1ccccc1Br)C(=O)C(Cc1ccccc1)NC(=O)c1ccccc1 (stereo unspecified) | 2.4 | -33.5 | -1.7 | i | 19.0 | i
COc1cccc(NC(=O)CCC(=O)Nc2ccc3nc(N4CCOCC4)cc(C)c3c2)c1 | -15.9 | -25.6 | -19.0 | i | -148.9 | i

Screening data from PubChem BioAssay.
